Results reported in the supplement of paper PMC10849652.
The full data set covers some 8,800 targets. This sample favours those with a hit. About 0.5% of all pairs of compound and target were hits. A number with no mark means an inactive call.

Experiments:
Assay in all cases: log2 fold change, soluble protein after heating vs DMSO (PISA); higher = thermal stabilisation; K562 lysate, 10 uM; active = over 0.2 and 3.5 SD of the protein, either way, in both replicates (recomputed)
[1] = compound: C#Cc1cccc(Nc2ncnc3cc(OCCOC)c(OCCOC)cc23)c1 [erlotinib]
Method in brief: (§1)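 Log-two fold change in thermal stability relative to solvent controls is reported from duplicates. For each sample, crude K562 extract from dounce-homogenised pellets in PBS pH 7.4 with 1 mM MgCl2, at 1 mg/mL protein, was treated with 10 μM compound for 30 min. Aliquots heated for 3 min across 48°C-58°C were pooled, brought to 0.5% NP-40 at 4°C and cleared at 21,000xg for 90 min. The supernatant was quantified by TMTpro 16plex LC-MS/MS with channel sums equalised.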

[2] = compound: C/C(=N\NC(=O)C1=CC(=CC=C1)S(=O)(=O)N2CCOCC2)/C3=C(C=CC(=C3)Cl)O
Method in brief: as §1

[3] = compound: C1=CC(=CC=C1C2=NC3=C(N2)C=C(C=C3)C(=O)N)OC4=CC=C(C=C4)Cl
Method in brief: as §1

[4] = compound: C1=CC2=C(C=CC(=C2)/C=C\3/C(=O)NC(=NCC4=CC=CS4)S3)N=C1
Method in brief: as §1

[5] = compound: C1=CC2=NC=CN=C2C=C1/C=C/3\C(=O)NC(=O)S3
Method in brief: as §1

[6] = compound: C1=CC=C(C=C1)C2=NC(=C(N2)C3=CC=NC=C3)C4=CC(=C(C=C4)Cl)O
Method in brief: as §1

[7] = compound: C1=CC=C2C(=C1)C3=NNC4=CC=CC(=C43)C2=O
Method in brief: as §1

[8] = compound: C1CCN(C1)C(=O)NC2=CC=CC(=C2)NC3=NC=C(C(=N3)NCCC4=CN=CN4)Br
Method in brief: as §1

[9] = compound: C1CN(CCC1(CC2=CC=C(C=C2)Cl)N)C3=NC=NC4=C3C=CN4
Method in brief: as §1

[10] = compound: C1COCCN1CCN2C3=CC=CC=C3N=C2NC(=O)C4=CC(=CC=C4)[N+](=O)[O-] [IRAK-1-4 Inhibitor I]
Method in brief: as §1

PRKDC (UniProt P78527)
log2 fold change [1]: 0.021 | log2 fold change [2]: -0.064 | log2 fold change [3]: -0.029 | log2 fold change [4]: 0.135 | log2 fold change [5]: 0.927 (active) | log2 fold change [6]: 0.037 | log2 fold change [7]: 0.068 | log2 fold change [8]: 0.122 | log2 fold change [9]: -0.041 | log2 fold change [10]: 0.02

PRKAR2B (UniProt P31323)
Sequence of UniProt P31323 (P31323 whole entry, looked up): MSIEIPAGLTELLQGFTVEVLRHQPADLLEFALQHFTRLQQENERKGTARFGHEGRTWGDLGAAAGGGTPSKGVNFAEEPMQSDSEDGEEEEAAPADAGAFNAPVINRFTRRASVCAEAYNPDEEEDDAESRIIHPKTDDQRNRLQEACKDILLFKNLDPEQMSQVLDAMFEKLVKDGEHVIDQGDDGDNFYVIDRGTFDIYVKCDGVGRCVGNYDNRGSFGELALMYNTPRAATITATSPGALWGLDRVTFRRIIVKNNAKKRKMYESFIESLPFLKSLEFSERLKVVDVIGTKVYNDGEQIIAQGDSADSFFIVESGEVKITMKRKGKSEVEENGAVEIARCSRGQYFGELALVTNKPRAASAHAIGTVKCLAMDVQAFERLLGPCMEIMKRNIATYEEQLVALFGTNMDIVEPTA
log2 fold change [1]: 0 | log2 fold change [2]: 0.066 | log2 fold change [3]: -0.022 | log2 fold change [4]: -0.025 | log2 fold change [5]: 0.018 | log2 fold change [6]: -0.03 | log2 fold change [7]: -0.116 | log2 fold change [8]: -0.16 | log2 fold change [9]: -0.131 | log2 fold change [10]: -0.016

PCBP3 (UniProt P57721)
log2 fold change [1]: 0.005 | log2 fold change [2]: 0.028 | log2 fold change [3]: 0.021 | log2 fold change [4]: -0.031 | log2 fold change [5]: 0.02 | log2 fold change [6]: 0.02 | log2 fold change [7]: 0.029 | log2 fold change [8]: -0.003 | log2 fold change [9]: 0.021 | log2 fold change [10]: -0.005

PDF (UniProt Q9HBH1)
Sequence of UniProt Q9HBH1 (Q9HBH1 whole entry, looked up): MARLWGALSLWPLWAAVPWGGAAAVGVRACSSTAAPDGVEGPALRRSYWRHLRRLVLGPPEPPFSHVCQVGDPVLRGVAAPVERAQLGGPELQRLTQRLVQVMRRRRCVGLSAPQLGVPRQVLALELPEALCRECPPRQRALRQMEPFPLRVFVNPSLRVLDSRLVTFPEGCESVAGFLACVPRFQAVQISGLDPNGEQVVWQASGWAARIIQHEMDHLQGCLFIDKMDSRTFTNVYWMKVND
log2 fold change [1]: 0.033 | log2 fold change [2]: 0.07 | log2 fold change [3]: -0.072 | log2 fold change [4]: 0.005 | log2 fold change [5]: -0.066 | log2 fold change [6]: 0.066 | log2 fold change [7]: -0.013 | log2 fold change [8]: 0.047 | log2 fold change [9]: -0.063 | log2 fold change [10]: 0.055

PRIM1 (UniProt P49642)
Sequence of UniProt P49642 (P49642 whole entry, looked up): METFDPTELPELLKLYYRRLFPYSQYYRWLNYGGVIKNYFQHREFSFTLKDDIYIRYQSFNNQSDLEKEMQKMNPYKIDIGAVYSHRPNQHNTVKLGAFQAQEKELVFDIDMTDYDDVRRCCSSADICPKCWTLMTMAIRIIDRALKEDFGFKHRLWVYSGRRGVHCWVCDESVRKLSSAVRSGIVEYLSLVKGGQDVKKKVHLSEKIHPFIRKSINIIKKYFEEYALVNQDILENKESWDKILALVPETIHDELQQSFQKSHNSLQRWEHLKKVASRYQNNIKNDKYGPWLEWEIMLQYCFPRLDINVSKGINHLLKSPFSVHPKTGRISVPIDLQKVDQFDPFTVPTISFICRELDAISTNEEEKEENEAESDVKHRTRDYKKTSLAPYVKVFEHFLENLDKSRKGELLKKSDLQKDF
log2 fold change [1]: -0.004 | log2 fold change [2]: 0.061 | log2 fold change [3]: -0.011 | log2 fold change [4]: -0.01 | log2 fold change [5]: -0.03 | log2 fold change [6]: 0.02 | log2 fold change [7]: 0 | log2 fold change [8]: -0.006 | log2 fold change [9]: 0.002 | log2 fold change [10]: 0.003

PI4K2B (UniProt Q8TCG2)
log2 fold change [1]: 0.023 | log2 fold change [2]: 0.035 | log2 fold change [3]: -0.041 | log2 fold change [4]: -0.089 | log2 fold change [5]: -0.002 | log2 fold change [6]: -0.047 | log2 fold change [7]: 0.009 | log2 fold change [8]: -0.07 | log2 fold change [9]: 0.136 | log2 fold change [10]: 0.026

PDCD4 (UniProt Q53EL6)
log2 fold change [1]: 0 | log2 fold change [2]: -0.052 | log2 fold change [3]: -0.02 | log2 fold change [4]: -0.003 | log2 fold change [5]: -0.004 | log2 fold change [6]: -0.026 | log2 fold change [7]: 0.014 | log2 fold change [8]: -0.011 | log2 fold change [9]: 0.008 | log2 fold change [10]: 0.015

PICALM (UniProt H0YEH1)
log2 fold change [1]: -0.004 | log2 fold change [2]: -0.111 | log2 fold change [3]: 0.053 | log2 fold change [4]: 0.066 | log2 fold change [5]: -0.021 | log2 fold change [6]: -0.015 | log2 fold change [7]: 0.106 | log2 fold change [8]: -0.219 | log2 fold change [9]: -0.333 | log2 fold change [10]: 0.053

PPP3CA isoform 2 (UniProt Q08209)
log2 fold change [1]: -0.005 | log2 fold change [2]: -0.037 | log2 fold change [3]: 0.045 | log2 fold change [4]: -0.036 | log2 fold change [5]: -0.014 | log2 fold change [6]: 0.014 | log2 fold change [7]: -0.006 | log2 fold change [8]: 0.082 | log2 fold change [9]: -0.026 | log2 fold change [10]: -0.01

PCBD2 (UniProt Q9H0N5)
Sequence of UniProt Q9H0N5 (Q9H0N5 whole entry, looked up): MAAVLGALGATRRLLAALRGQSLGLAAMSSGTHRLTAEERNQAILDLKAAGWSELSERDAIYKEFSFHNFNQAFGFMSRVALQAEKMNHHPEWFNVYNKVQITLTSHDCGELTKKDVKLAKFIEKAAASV
log2 fold change [1]: -0.012 | log2 fold change [2]: -0.033 | log2 fold change [3]: 0.044 | log2 fold change [4]: -0.022 | log2 fold change [5]: 0.079 | log2 fold change [6]: 0.005 | log2 fold change [7]: -0.014 | log2 fold change [8]: -0.018 | log2 fold change [9]: -0.015 | log2 fold change [10]: -0.01

POLD3 (UniProt Q15054)
Sequence of UniProt Q15054 (Q15054 whole entry, looked up): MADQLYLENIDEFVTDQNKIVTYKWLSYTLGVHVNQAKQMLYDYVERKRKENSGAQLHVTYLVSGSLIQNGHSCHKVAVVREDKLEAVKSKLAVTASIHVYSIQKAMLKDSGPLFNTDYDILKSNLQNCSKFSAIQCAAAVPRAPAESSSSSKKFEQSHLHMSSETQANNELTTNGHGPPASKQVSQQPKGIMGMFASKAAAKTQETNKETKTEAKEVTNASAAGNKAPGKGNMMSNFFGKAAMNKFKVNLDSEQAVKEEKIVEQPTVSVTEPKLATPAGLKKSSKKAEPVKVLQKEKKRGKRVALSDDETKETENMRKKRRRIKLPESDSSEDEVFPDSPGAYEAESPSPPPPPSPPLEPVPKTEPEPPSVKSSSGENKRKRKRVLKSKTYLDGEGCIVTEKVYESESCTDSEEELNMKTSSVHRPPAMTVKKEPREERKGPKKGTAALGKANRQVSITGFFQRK
log2 fold change [1]: 0.015 | log2 fold change [2]: 0.002 | log2 fold change [3]: -0.006 | log2 fold change [4]: -0.003 | log2 fold change [5]: -0.048 | log2 fold change [6]: 0.01 | log2 fold change [7]: -0.048 | log2 fold change [8]: -0.058 | log2 fold change [9]: -0.012 | log2 fold change [10]: -0.035

PYURF (UniProt Q96I23)
Sequence of UniProt Q96I23 (Q96I23 whole entry, looked up): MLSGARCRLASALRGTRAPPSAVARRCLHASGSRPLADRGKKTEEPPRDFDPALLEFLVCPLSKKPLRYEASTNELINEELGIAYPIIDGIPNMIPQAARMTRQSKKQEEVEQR
log2 fold change [1]: -0.019 | log2 fold change [2]: 0.113 | log2 fold change [3]: 0.117 | log2 fold change [4]: 0.056 | log2 fold change [5]: 0.087 | log2 fold change [6]: -0.09 | log2 fold change [7]: -0.108 | log2 fold change [8]: 0.035 | log2 fold change [9]: 0.07 | log2 fold change [10]: -0.086

PRKRA (UniProt O75569)
Sequence of UniProt O75569 (O75569 whole entry, looked up): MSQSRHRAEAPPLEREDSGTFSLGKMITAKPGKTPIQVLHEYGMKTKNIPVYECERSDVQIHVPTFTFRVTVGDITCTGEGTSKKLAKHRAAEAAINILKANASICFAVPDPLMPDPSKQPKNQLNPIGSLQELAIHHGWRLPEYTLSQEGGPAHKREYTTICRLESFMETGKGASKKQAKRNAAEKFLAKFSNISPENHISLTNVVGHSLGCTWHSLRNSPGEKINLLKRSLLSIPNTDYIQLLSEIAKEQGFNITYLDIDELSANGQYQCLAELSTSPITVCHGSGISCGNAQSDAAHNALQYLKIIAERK
log2 fold change [1]: 0.016 | log2 fold change [2]: -0.1 | log2 fold change [3]: -0.061 | log2 fold change [4]: -0.01 | log2 fold change [5]: 0.08 | log2 fold change [6]: 0.012 | log2 fold change [7]: -0.012 | log2 fold change [8]: -0.074 | log2 fold change [9]: 0.018 | log2 fold change [10]: 0.033

PSTPIP2 (UniProt Q9H939)
Sequence of UniProt Q9H939 (Q9H939 whole entry, looked up): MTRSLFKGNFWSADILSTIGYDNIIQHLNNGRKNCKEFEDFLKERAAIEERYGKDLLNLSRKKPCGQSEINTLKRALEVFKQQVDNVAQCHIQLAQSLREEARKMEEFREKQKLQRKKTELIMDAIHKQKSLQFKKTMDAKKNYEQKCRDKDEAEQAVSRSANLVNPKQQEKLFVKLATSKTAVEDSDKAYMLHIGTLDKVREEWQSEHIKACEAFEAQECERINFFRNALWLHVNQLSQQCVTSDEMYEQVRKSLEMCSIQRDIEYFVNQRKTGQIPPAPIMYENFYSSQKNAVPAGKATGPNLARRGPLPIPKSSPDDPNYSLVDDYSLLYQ
log2 fold change [1]: 0.002 | log2 fold change [2]: 0.05 | log2 fold change [3]: -0.028 | log2 fold change [4]: 0.055 | log2 fold change [5]: -0.031 | log2 fold change [6]: -0.003 | log2 fold change [7]: -0.122 | log2 fold change [8]: 0.01 | log2 fold change [9]: 0.005 | log2 fold change [10]: 0.009

PMPCA (UniProt Q10713)
log2 fold change [1]: -0.034 | log2 fold change [2]: -0.012 | log2 fold change [3]: 0.073 | log2 fold change [4]: 0.008 | log2 fold change [5]: -0.006 | log2 fold change [6]: 0.043 | log2 fold change [7]: -0.014 | log2 fold change [8]: -0.026 | log2 fold change [9]: -0.012 | log2 fold change [10]: 0.007

PRKD3 (UniProt O94806)
log2 fold change [1]: -0.041 | log2 fold change [2]: 0.105 | log2 fold change [3]: -0.123 | log2 fold change [4]: -0.145 | log2 fold change [5]: 0.039 | log2 fold change [6]: 0.115 | log2 fold change [7]: 0.123 | log2 fold change [8]: -0.163 | log2 fold change [9]: -0.115 | log2 fold change [10]: 0.053

PUS1 (UniProt Q9Y606)
log2 fold change [1]: 0.033 | log2 fold change [2]: -0.174 | log2 fold change [3]: 0.007 | log2 fold change [4]: 0.01 | log2 fold change [5]: 0.024 | log2 fold change [6]: 0.005 | log2 fold change [7]: -0.06 | log2 fold change [8]: 0.016 | log2 fold change [9]: -0.021 | log2 fold change [10]: 0.004

PLEKHA5 isoform 6 (UniProt Q9HAU0)
Sequence of UniProt Q9HAU0 (Q9HAU0 whole entry, looked up): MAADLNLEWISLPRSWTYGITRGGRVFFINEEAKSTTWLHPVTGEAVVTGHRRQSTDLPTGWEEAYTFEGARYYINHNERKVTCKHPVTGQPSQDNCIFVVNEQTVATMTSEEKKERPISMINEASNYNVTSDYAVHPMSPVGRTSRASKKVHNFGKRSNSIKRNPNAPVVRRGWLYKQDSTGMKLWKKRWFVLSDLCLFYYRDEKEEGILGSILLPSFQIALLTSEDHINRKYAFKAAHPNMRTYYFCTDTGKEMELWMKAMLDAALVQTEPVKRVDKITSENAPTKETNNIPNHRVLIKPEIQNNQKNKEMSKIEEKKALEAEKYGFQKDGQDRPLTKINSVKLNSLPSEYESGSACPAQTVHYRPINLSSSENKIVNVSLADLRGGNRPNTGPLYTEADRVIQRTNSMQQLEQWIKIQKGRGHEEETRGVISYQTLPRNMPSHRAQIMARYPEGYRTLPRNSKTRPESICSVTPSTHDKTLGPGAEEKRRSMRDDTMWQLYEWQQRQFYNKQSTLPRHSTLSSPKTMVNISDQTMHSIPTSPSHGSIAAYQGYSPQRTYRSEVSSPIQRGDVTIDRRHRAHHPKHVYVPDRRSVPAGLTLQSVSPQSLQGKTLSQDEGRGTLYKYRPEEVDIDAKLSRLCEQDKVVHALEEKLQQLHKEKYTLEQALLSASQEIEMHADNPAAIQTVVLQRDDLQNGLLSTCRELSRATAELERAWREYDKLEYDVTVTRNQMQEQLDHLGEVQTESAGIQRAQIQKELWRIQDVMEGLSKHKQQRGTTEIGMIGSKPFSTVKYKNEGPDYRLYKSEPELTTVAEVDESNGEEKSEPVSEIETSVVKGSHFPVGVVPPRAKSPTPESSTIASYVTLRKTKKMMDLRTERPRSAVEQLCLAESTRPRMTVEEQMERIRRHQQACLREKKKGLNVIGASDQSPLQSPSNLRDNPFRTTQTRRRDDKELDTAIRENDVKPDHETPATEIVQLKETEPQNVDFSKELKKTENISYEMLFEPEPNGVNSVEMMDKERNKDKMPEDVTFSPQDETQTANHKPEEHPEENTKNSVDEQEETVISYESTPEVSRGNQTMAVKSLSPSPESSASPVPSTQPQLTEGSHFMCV
log2 fold change [1]: -0.007 | log2 fold change [2]: -0.021 | log2 fold change [3]: 0.016 | log2 fold change [4]: -0.058 | log2 fold change [5]: 0.087 | log2 fold change [6]: -0.021 | log2 fold change [7]: -0.007 | log2 fold change [8]: -0.002 | log2 fold change [9]: -0.04 | log2 fold change [10]: 0.019

PUS3 (UniProt Q9BZE2)
Sequence of UniProt Q9BZE2 (Q9BZE2 whole entry, looked up): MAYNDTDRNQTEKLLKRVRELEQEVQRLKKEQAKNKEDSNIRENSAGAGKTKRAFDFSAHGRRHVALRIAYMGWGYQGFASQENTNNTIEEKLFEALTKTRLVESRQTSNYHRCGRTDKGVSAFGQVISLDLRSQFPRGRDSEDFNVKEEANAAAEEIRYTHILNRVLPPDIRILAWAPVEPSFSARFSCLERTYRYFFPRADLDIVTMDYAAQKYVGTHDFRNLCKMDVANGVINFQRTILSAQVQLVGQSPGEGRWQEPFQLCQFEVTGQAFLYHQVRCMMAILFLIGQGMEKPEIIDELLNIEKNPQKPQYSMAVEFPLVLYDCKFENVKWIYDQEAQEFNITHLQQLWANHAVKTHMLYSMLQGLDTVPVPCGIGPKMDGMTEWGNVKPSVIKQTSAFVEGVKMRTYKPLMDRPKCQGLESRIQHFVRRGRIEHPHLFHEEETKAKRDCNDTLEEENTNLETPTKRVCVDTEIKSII
log2 fold change [1]: -0.014 | log2 fold change [2]: 0.043 | log2 fold change [3]: -0.028 | log2 fold change [4]: -0.048 | log2 fold change [5]: 0.048 | log2 fold change [6]: -0.006 | log2 fold change [7]: -0.064 | log2 fold change [8]: -0.028 | log2 fold change [9]: 0.097 | log2 fold change [10]: -0.058

PCIF1 (UniProt Q9H4Z3)
log2 fold change [1]: -0.011 | log2 fold change [2]: 0.067 | log2 fold change [3]: -0.008 | log2 fold change [4]: 0.042 | log2 fold change [5]: 0.102 | log2 fold change [6]: -0.015 | log2 fold change [7]: 0.014 | log2 fold change [8]: -0.011 | log2 fold change [9]: -0.033 | log2 fold change [10]: -0.041

PTGR2 (UniProt Q8N8N7)
Sequence of UniProt Q8N8N7 (Q8N8N7 whole entry, looked up): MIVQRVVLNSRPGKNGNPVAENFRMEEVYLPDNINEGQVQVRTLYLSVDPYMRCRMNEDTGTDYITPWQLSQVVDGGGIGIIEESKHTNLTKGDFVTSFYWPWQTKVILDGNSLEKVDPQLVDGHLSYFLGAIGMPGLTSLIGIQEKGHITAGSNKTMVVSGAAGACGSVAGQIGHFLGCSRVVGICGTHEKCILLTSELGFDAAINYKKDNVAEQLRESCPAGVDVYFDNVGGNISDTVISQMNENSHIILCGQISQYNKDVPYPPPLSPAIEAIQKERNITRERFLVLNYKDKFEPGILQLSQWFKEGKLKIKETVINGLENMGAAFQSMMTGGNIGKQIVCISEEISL
log2 fold change [1]: 0.01 | log2 fold change [2]: 0.064 | log2 fold change [3]: 0.001 | log2 fold change [4]: 0.065 | log2 fold change [5]: -0.041 | log2 fold change [6]: 0.054 | log2 fold change [7]: 0.016 | log2 fold change [8]: 0.015 | log2 fold change [9]: 0.001 | log2 fold change [10]: -0.035

PPFIA2 (UniProt O75334)
log2 fold change [1]: 0.019 | log2 fold change [2]: -0.005 | log2 fold change [3]: 0.02 | log2 fold change [4]: -0.004 | log2 fold change [5]: 0.065 | log2 fold change [6]: 0.012 | log2 fold change [7]: -0.006 | log2 fold change [8]: 0.02 | log2 fold change [9]: -0.074 | log2 fold change [10]: -0.022

PFKFB2 (UniProt O60825)
Sequence of UniProt O60825 (O60825 whole entry, looked up): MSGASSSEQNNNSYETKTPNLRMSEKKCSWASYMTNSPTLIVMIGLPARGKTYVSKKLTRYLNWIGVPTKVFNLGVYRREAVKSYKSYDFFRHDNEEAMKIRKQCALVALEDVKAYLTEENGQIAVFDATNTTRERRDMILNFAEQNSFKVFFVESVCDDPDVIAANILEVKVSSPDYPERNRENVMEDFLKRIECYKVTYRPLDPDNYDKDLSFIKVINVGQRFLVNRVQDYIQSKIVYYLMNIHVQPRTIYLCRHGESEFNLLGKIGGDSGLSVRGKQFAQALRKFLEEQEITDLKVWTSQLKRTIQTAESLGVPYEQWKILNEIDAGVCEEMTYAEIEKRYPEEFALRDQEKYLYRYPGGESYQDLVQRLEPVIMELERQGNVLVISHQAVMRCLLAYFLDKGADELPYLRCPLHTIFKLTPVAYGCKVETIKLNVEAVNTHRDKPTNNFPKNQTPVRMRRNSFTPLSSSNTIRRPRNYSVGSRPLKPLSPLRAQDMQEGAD
log2 fold change [1]: -0.007 | log2 fold change [2]: -0.012 | log2 fold change [3]: 0.03 | log2 fold change [4]: -0.004 | log2 fold change [5]: 0.005 | log2 fold change [6]: -0.02 | log2 fold change [7]: 0.02 | log2 fold change [8]: -0.004 | log2 fold change [9]: 0.002 | log2 fold change [10]: -0.001

PTMA (UniProt P06454)
log2 fold change [1]: -0.002 | log2 fold change [2]: 0.062 | log2 fold change [3]: 0.067 | log2 fold change [4]: -0.013 | log2 fold change [5]: -0.002 | log2 fold change [6]: 0.01 | log2 fold change [7]: -0.017 | log2 fold change [8]: -0.009 | log2 fold change [9]: -0.017 | log2 fold change [10]: -0.037

PXMP4 (UniProt Q9Y6I8)
log2 fold change [1]: 0.024 | log2 fold change [2]: 0.068 | log2 fold change [3]: 0.084 | log2 fold change [4]: -0.053 | log2 fold change [5]: 0.013 | log2 fold change [6]: 0.053 | log2 fold change [7]: -0.038 | log2 fold change [8]: 0.043 | log2 fold change [9]: 0.022 | log2 fold change [10]: 0.016

PPIL2 (UniProt Q13356)
log2 fold change [1]: -0.03 | log2 fold change [2]: 0.02 | log2 fold change [3]: 0.007 | log2 fold change [4]: 0.021 | log2 fold change [5]: -0.002 | log2 fold change [6]: 0.039 | log2 fold change [7]: -0.045 | log2 fold change [8]: -0.036 | log2 fold change [9]: 0.003 | log2 fold change [10]: -0.016

PRKAB2 (UniProt O43741)
log2 fold change [1]: -0.032 | log2 fold change [2]: -0.165 | log2 fold change [3]: 0.096 | log2 fold change [4]: -0.041 | log2 fold change [5]: 0.031 | log2 fold change [6]: 0.039 | log2 fold change [7]: 0.153 | log2 fold change [8]: 0.196 | log2 fold change [9]: 0.042 | log2 fold change [10]: 0.24
